# Results: the supplement of paper PMC9262897, “Low-cost anti-mycobacterial drug discovery using engineered E. coli” (Nature Communications, 2022)
# Counter-ions that a name gives are not always drawn. ± gives the standard deviation of the averaged measurements.
# What was measured:
# Test in all cases: growth (OD600 after 10 h); higher = more growth (less inhibition)
# [1] = test system: E. coli TESEC Alr+ wild-type control; conditions: compound 0.1 mM; raw OD600 reference: median of DMSO wells 0.241, cell-free background 0.041
# Experimental: (§1)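 TESEC Mtb Alr E. coli, or the Alr+ wild-type control, in 384-well plates with Prestwick library compounds at 0.1 mM and 1% DMSO, across arabinose induction levels of 1E3 to 1E7 nM. Growth is read as OD600 after 10 h at 37 °C in triplicate biological replicates.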
# E. coli TESEC Mtb Alr [2] = conditions: compound 0.1 mM
# Experimental: as §1
# E. coli TESEC Mtb Asd = conditions: compound 0.1 mM
# Experimental: (§2)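 TESEC E. coli strains in which the native enzyme is deleted and replaced by arabinose-inducible Mtb Asd, DapB, CysH or TrpD, each grown in its selective medium. Strains were screened against the Prestwick library at 0.1 mM and 1% DMSO in 384-well format at low and high arabinose induction. Growth is read as OD600 after 10 h in triplicate.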
# [3] = test system: E. coli TESEC Alr+ wild-type control; conditions: compound 0.1 mM; raw OD600 reference: median of DMSO wells 0.49, cell-free background 0.052
# Experimental: (§3)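 TESEC Mtb Alr E. coli (ΔaraC ΔtolC ΔentC Δalr ΔdadX, arabinose-inducible Mtb Alr) or the Alr+ wild-type control strain, grown in defined M9-fructose medium without D-alanine in 96-well plates with Prestwick library compounds at 0.1 mM and 1% DMSO. Low Alr induction is 0.1 µM arabinose and high induction is 10 mM arabinose.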
# E. coli TESEC Mtb Alr [4] = conditions: compound 0.1 mM; remark: listed apart in the source
# Experimental: as §3
# E. coli TESEC Mtb DapB = conditions: compound 0.1 mM
# Experimental: as §2
# [5] = arabinose 1000 nM, raw OD600 reference: median of DMSO wells 0.294, cell-free background 0.041
# [6] = arabinose 10000 nM, raw OD600 reference: median of DMSO wells 0.264, cell-free background 0.041
# [7] = arabinose 100000 nM, raw OD600 reference: median of DMSO wells 0.201, cell-free background 0.041
# [8] = arabinose 1000000 nM, raw OD600 reference: median of DMSO wells 0.193, cell-free background 0.041
# [9] = arabinose 10000000 nM, raw OD600 reference: median of DMSO wells 0.146, cell-free background 0.041
# [10] = arabinose induction (level): High, raw OD600 reference: median of DMSO wells 0.331, cell-free background 0.041
# [11] = arabinose induction (level): Low, raw OD600 reference: median of DMSO wells 0.417, cell-free background 0.041
# [12] = arabinose 100 nM, raw OD600 reference: median of DMSO wells 0.413, cell-free background 0.052
# [13] = arabinose 10000000 nM, raw OD600 reference: median of DMSO wells […], cell-free background 0.052
structure (smiles),measurement,setting,value
Cc1cc(O)c(C(=O)N[C@@H](C(=O)N[C@@H]2C(=O)N3C(C(=O)O)=C(CSc4nnnn4C)CS[C@H]23)c2ccc(O)cc2)cn1 [Cefpiramide],growth,[1],0.2668 ± 0.0012
same,growth,E. coli TESEC Mtb Alr [2]; [5],0.3183 ± 0.00044
same,growth,E. coli TESEC Mtb Alr [2]; [6],0.245 ± 0.0057
same,growth,E. coli TESEC Mtb Alr [2]; [7],0.217 ± 0.015
same,growth,E. coli TESEC Mtb Alr [2]; [8],0.208 ± 0.027
same,growth,E. coli TESEC Mtb Alr [2]; [9],0.135 ± 0.0067
same,growth,E. coli TESEC Mtb Asd; [10],0.356 ± 0.063
same,growth,E. coli TESEC Mtb Asd; [11],0.375 ± 0.077
same,growth,[3],0.584 ± 0.046
same,growth,E. coli TESEC Mtb Alr [4]; [12],0.419 ± 0.016
same,growth,E. coli TESEC Mtb Alr [4]; [13],0.3403 ± 0.00045
CCCCc1ccc2[nH]c(NC(=O)OC)nc2c1 [Parbendazole],growth,[1],0.244 ± 0.01
same,growth,E. coli TESEC Mtb Alr [2]; [5],0.307 ± 0.0063
same,growth,E. coli TESEC Mtb Alr [2]; [6],0.277 ± 0.0036
same,growth,E. coli TESEC Mtb Alr [2]; [7],0.213 ± 0.034
same,growth,E. coli TESEC Mtb Alr [2]; [8],0.206 ± 0.0056
same,growth,E. coli TESEC Mtb Alr [2]; [9],0.156 ± 0.0051
same,growth,E. coli TESEC Mtb Asd; [10],0.279 ± 0.015
same,growth,E. coli TESEC Mtb Asd; [11],0.435 ± 0.0069
same,growth,[3],0.496 ± 0.038
same,growth,E. coli TESEC Mtb Alr [4]; [12],0.4255 ± 0.003
same,growth,E. coli TESEC Mtb Alr [4]; [13],0.374 ± 0.045
NC(=O)N1c2ccccc2CC(=O)c2ccccc21 [Oxcarbazepine],growth,[1],0.236 ± 0.0086
same,growth,E. coli TESEC Mtb Alr [2]; [5],0.269 ± 0.015
same,growth,E. coli TESEC Mtb Alr [2]; [6],0.256 ± 0.0035
same,growth,E. coli TESEC Mtb Alr [2]; [7],0.211 ± 0.03
same,growth,E. coli TESEC Mtb Alr [2]; [8],0.171 ± 0.0024
same,growth,E. coli TESEC Mtb Alr [2]; [9],0.146 ± 0.0084
same,growth,E. coli TESEC Mtb Asd; [10],0.225 ± 0.042
same,growth,E. coli TESEC Mtb Asd; [11],0.322 ± 0.043
same,growth,[3],0.601 ± 0.13
same,growth,E. coli TESEC Mtb Alr [4]; [12],0.403 ± 0.0086
same,growth,E. coli TESEC Mtb Alr [4]; [13],0.321 ± 0.0074
O=C1[C@H]2CCCC[C@H]2C(=O)N1CCCCN1CCN(c2nsc3ccccc23)CC1 [Perospirone],growth,[1],0.131 ± 0.0041
same,growth,E. coli TESEC Mtb Alr [2]; [5],0.225 ± 0.0052
same,growth,E. coli TESEC Mtb Alr [2]; [6],0.257 ± 0.0052
same,growth,E. coli TESEC Mtb Alr [2]; [7],0.146 ± 0.0072
same,growth,E. coli TESEC Mtb Alr [2]; [8],0.103 ± 0.0012
same,growth,E. coli TESEC Mtb Alr [2]; [9],0.1416 ± 0.00075
same,growth,E. coli TESEC Mtb Asd; [10],0.188 ± 0.026
same,growth,E. coli TESEC Mtb Asd; [11],0.369 ± 0.015
same,growth,"E. coli TESEC Mtb DapB; arabinose induction (level): High, raw OD600 reference: median of DMSO wells […], cell-free background 0.041",0.174 ± 0.013
same,growth,"E. coli TESEC Mtb DapB; arabinose induction (level): Low, raw OD600 reference: median of DMSO wells 0.227, cell-free background 0.041",0.241 ± 0.037
same,growth,E. coli TESEC Mtb Alr [4]; [12],0.419 ± 0.0096
same,growth,E. coli TESEC Mtb Alr [4]; [13],0.29 ± 0.027
CCCCC1(COC(=O)CCC(=O)O)C(=O)N(c2ccccc2)N(c2ccccc2)C1=O [Suxibuzone],growth,[1],0.203 ± 0.0032
same,growth,E. coli TESEC Mtb Alr [2]; [5],0.291 ± 0.013
same,growth,E. coli TESEC Mtb Alr [2]; [6],0.244 ± 0.0044
same,growth,E. coli TESEC Mtb Alr [2]; [7],0.192 ± 0.019
same,growth,E. coli TESEC Mtb Alr [2]; [8],0.188 ± 0.0095
same,growth,E. coli TESEC Mtb Alr [2]; [9],0.1314 ± 0.001
same,growth,E. coli TESEC Mtb Asd; [10],0.305 ± 0.052
same,growth,E. coli TESEC Mtb Asd; [11],0.427 ± 0.026
same,growth,[3],0.521 ± 0.1
same,growth,E. coli TESEC Mtb Alr [4]; [12],0.401 ± 0.0076
same,growth,E. coli TESEC Mtb Alr [4]; [13],0.341 ± 0.0062
CNC[C@H](O)[C@@H](O)[C@H](O)[C@H](O)CO [Meglumine],growth,[1],0.237 ± 0.0045
same,growth,E. coli TESEC Mtb Alr [2]; [5],0.306 ± 0.016
same,growth,E. coli TESEC Mtb Alr [2]; [6],0.254 ± 0.0031
same,growth,E. coli TESEC Mtb Alr [2]; [7],0.212 ± 0.025
same,growth,E. coli TESEC Mtb Alr [2]; [8],0.188 ± 0.0027
same,growth,E. coli TESEC Mtb Alr [2]; [9],0.136 ± 0.0042
same,growth,E. coli TESEC Mtb Asd; [10],0.325 ± 0.022
same,growth,E. coli TESEC Mtb Asd; [11],0.408 ± 0.066
same,growth,[3],0.548 ± 0.015
same,growth,E. coli TESEC Mtb Alr [4]; [12],0.404 ± 0.019
same,growth,E. coli TESEC Mtb Alr [4]; [13],0.356 ± 0.011
"OC(CCN1CCCCC1)(c1ccccc1)C1CCCCC1 (stereo not given) [Trihexyphenidyl-D,L Hydrochloride]",growth,[1],0.222 ± 0.012
same,growth,E. coli TESEC Mtb Alr [2]; [5],0.316 ± 0.019
same,growth,E. coli TESEC Mtb Alr [2]; [6],0.265 ± 0.012
same,growth,E. coli TESEC Mtb Alr [2]; [7],0.194 ± 0.0034
same,growth,E. coli TESEC Mtb Alr [2]; [8],0.147 ± 0.0092
same,growth,E. coli TESEC Mtb Alr [2]; [9],0.164 ± 0.0019
same,growth,E. coli TESEC Mtb Asd; [10],0.299 ± 0.04
same,growth,E. coli TESEC Mtb Asd; [11],0.43 ± 0.071
same,growth,[3],0.452 ± 0.031
same,growth,E. coli TESEC Mtb Alr [4]; [12],0.4127 ± 0.0033
same,growth,E. coli TESEC Mtb Alr [4]; [13],0.324 ± 0.024
CC[C@H]1OC(=O)[C@H](C)[C@@H](O[C@H]2C[C@@](C)(OC)[C@@H](O)[C@H](C)O2)[C@H](C)[C@@H](O[C@@H]2O[C@H](C)C[C@H](N(C)C)[C@H]2O)[C@](C)(O)C[C@@H](C)[C@@H]2N[C@@H](COCCOC)O[C@H]([C@H]2C)[C@]1(C)O [Dirithromycin],growth,[1],0.0424 ± 0.0002
same,growth,E. coli TESEC Mtb Alr [2]; [5],0.04193 ± 0.00015
same,growth,E. coli TESEC Mtb Alr [2]; [6],0.03907 ± 0.00012
same,growth,E. coli TESEC Mtb Alr [2]; [7],0.044 ± 0.00057
same,growth,E. coli TESEC Mtb Alr [2]; [8],0.0396 ± 0.0001
same,growth,E. coli TESEC Mtb Alr [2]; [9],0.0428 ± 0.0002
same,growth,E. coli TESEC Mtb Asd; [10],0.057 ± 0.0029
same,growth,E. coli TESEC Mtb Asd; [11],0.054 ± 0.0053
same,growth,[3],0.0524 ± 0.00093
same,growth,E. coli TESEC Mtb Alr [4]; [12],0.0635 ± 0.0042
same,growth,E. coli TESEC Mtb Alr [4]; [13],0.0507 ± 0.00036
c1ccc(C2CN3CCSC3=N2)cc1 (stereo not given) [Tetramisole hydrochloride],growth,[1],0.244 ± 0.003
same,growth,E. coli TESEC Mtb Alr [2]; [5],0.303 ± 0.011
same,growth,E. coli TESEC Mtb Alr [2]; [6],0.259 ± 0.0099
same,growth,E. coli TESEC Mtb Alr [2]; [7],0.242 ± 0.045
same,growth,E. coli TESEC Mtb Alr [2]; [8],0.176 ± 0.0046
same,growth,E. coli TESEC Mtb Alr [2]; [9],0.16 ± 0.0039
same,growth,E. coli TESEC Mtb Asd; [10],0.257 ± 0.033
same,growth,E. coli TESEC Mtb Asd; [11],0.358 ± 0.046
same,growth,[3],0.529 ± 0.087
same,growth,E. coli TESEC Mtb Alr [4]; [12],0.408 ± 0.014
same,growth,E. coli TESEC Mtb Alr [4]; [13],0.316 ± 0.015
